Test results published in the OligoGym collection.
Further: reference of the scale not given here.

These sequences were tested against EIF4EBP2 (assay: pooled miR-30 sensor sort-seq; sequence = guide strand). Details: shRNA.
Sequence TGGTGCAATAGTCATGAGGTAG has a sensor-assay potency score (higher = more potent) of -1.72.
TTCTACTTTGGAGTCTTCAATT gave a sensor-assay potency score (higher = more potent) of -1.52.
In the case of TTTCTGTCATAAATGATTCGAG, the sensor-assay potency score (higher = more potent) is reported as -0.301.
In the case of AATAGTCATGAGGTAGCTGCGC, the sensor-assay potency score (higher = more potent) is reported as -0.823.
Sequence AATTGTTTACTTCTACTTTGGA has a sensor-assay potency score (higher = more potent) of 0.534.
Sequence ATGTTTCCTGTCGTGATTGTTC has a sensor-assay potency score (higher = more potent) of -0.959.
For TGATTCGAGTTCCTCCCGGTGT, the sensor-assay potency score (higher = more potent) was -0.789.
For TAGTCATGAGGTAGCTGCGCGG, the sensor-assay potency score (higher = more potent) was -1.17.
Work on TTGTTCAAATTGTTTACTTCTA yielded a sensor-assay potency score (higher = more potent) of -0.655.
With AAATGATTCGAGTTCCTCCCGG the sensor-assay potency score (higher = more potent) was -0.69.
Sequence TGTTCAAATTGTTTACTTCTAC has a sensor-assay potency score (higher = more potent) of -0.311.
TTCTGTCATAAATGATTCGAGT was tested, and the sensor-assay potency score (higher = more potent) was -1.23.
In the case of AAACTTTCTGTCATAAATGATT, the sensor-assay potency score (higher = more potent) is reported as -1.63.
TTCAATTAAGGTGCCAGGGCTA gave a sensor-assay potency score (higher = more potent) of -0.657.
For TTGTTCAAGTTGTTCAAATTGT, the sensor-assay potency score (higher = more potent) was -0.233.
ATAGTCATGAGGTAGCTGCGCG gave a sensor-assay potency score (higher = more potent) of -0.462.
TACTTTGGAGTCTTCAATTAAG showed a sensor-assay potency score (higher = more potent) of -1.27.
Work on TTGGAGTCTTCAATTAAGGTGC yielded a sensor-assay potency score (higher = more potent) of -0.116.
For TCCAACAGAAACTTTCTGTCAT, the sensor-assay potency score (higher = more potent) was -0.136.
TAAATGATTCGAGTTCCTCCCG was tested, and the sensor-assay potency score (higher = more potent) was 0.0359.
With TCGCTGATGGCCACGGTGCGGG the sensor-assay potency score (higher = more potent) was -1.63.
In the case of TACTTCTACTTTGGAGTCTTCA, the sensor-assay potency score (higher = more potent) is reported as -0.613.
For AATGATTCGAGTTCCTCCCGGT, the sensor-assay potency score (higher = more potent) was 0.498.
TCAAATTGTTTACTTCTACTTT showed a sensor-assay potency score (higher = more potent) of -0.42.

These sequences were tested against ELF2 in the same assay as above. Details: shRNA.
TTGTCTTATCTGTACAGTGTGC gave a sensor-assay potency score (higher = more potent) of -0.612.
TAGTAGTATCTCAAAGCTCGTC showed a sensor-assay potency score (higher = more potent) of -0.0908.
TTGAACTGATATACAAGCCTCT gave a sensor-assay potency score (higher = more potent) of 0.343.
With TTCACTTTTGTCATCATCTATG the sensor-assay potency score (higher = more potent) was -0.773.
TTGATTTTCTACTCCATTGCTG was tested, and the sensor-assay potency score (higher = more potent) was 0.197.
Work on TTCTTCTGCCACATCTTGCATC yielded a sensor-assay potency score (higher = more potent) of -0.811.
TTTCACTTTTGTCATCATCTAT showed a sensor-assay potency score (higher = more potent) of -0.516.
In the case of TGATTTTCTACTCCATTGCTGG, the sensor-assay potency score (higher = more potent) is reported as -0.423.
In the case of TTGTCTGCAGTTGACACTGTGC, the sensor-assay potency score (higher = more potent) is reported as -0.232.
In the case of ATCATCATAAACCAGAACCTGG, the sensor-assay potency score (higher = more potent) is reported as -0.854.
In the case of TAGATCTAAAAGAAACTCCCAC, the sensor-assay potency score (higher = more potent) is reported as 0.171.
In the case of TTTTATCTTGAAGTAGATCTAA, the sensor-assay potency score (higher = more potent) is reported as -0.166.
For TGTCATTACAACAGGTACCTGC, the sensor-assay potency score (higher = more potent) was 0.12.
TATGTTTTTCGGCATATCCTTG gave a sensor-assay potency score (higher = more potent) of -0.943.
